Screening data deposited in PubChem BioAssay by National Center for Advancing Translational Sciences (NCATS).
Shown are actives, neighbours in structure and some others; about 12% of the full set was active somewhere.
Sfp PPTase inh – qHTS Assay for Inhibitors of Bacillus subtilis Sfp phosphopantetheinyl transferase (PPTase); 3.5% of 310,000 active; Potency, µM, for inactives: largest response in the series, negative = inhibition, most hits filed as inhibitors; 4'-phosphopantetheinyl transferase ffp (Bacillus subtilis), Q9F4F7; Biochemical Sfp PPTase activity, qHTS;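 further: the enzyme is Sfp with the accession as filed and its product quenches rhodamine fluorescence; 0% = enzyme reaction without inhibitor and -100% = no enzyme wells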
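Sfp 15 nM + cpd, 15 min RT; start w/ rhodamine-CoA 5 uM, BHQ-2-YbbR 12.5 uM (final); 50 mM Hepes pH 7.6, 10 mM MgCl2, 0.01% NP-40, 0.01% BSA; read 525/598 nm at 0 and 30 min.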
G9a inh – qHTS Assay for Inhibitors of Histone Lysine Methyltransferase G9a; G9a H3K9 monomethylation, AlphaScreen, 2 h; Potency, µM (highest dose often 102 µM), for the others: at the top dose activity, negative = inhibition, actives largely listed as inhibitors; 8.8% of 350,000 active; further: on the % scale 0 is the no-effect control and ±100 the full control effect; nearly all actives have a fitted effect of over 75% in size
Target sequence (Q96KQ7 913-1193 limits assumed): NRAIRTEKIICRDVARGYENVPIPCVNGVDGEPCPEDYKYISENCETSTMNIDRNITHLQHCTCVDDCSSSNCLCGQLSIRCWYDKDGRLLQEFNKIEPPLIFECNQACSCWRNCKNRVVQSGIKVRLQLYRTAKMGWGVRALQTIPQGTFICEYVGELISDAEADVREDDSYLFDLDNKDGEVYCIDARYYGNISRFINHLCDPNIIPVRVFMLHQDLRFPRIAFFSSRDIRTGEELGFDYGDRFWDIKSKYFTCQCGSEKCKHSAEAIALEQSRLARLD
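Methyltransferase reactions run at room temperature for 2 h (20 nM enzyme, 500 nM biotin-H3K9 peptide, 20 uM SAM) after a 15 min compound preincubation; product detected by AlphaScreen beads and anti-H3K9me1 antibody.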
L3MBTL1 block – qHTS Assay for the Inhibitors of L3MBTL1 | Lethal(3)malignant brain tumor-like protein 1 (Homo sapiens), Q9Y468 | AlphaScreen L3MBTL1–H3K9me1 peptide binding | Potency, µM (top dose mostly 57.1 µM), for the others: at the highest dose activity, negative = inhibition, hits mostly inhibitors | 0.66% of 230,000 active | AID 485360, 2010; further: on the % scale 0 is the no-effect control and ±100 the full control effect; nearly all actives have a fitted effect of over 60% in size
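L3MBTL1 (50 nM) pre-complexed 30 min with biotinylated H3(1-15)K9me1 peptide (75 nM), then compounds added for 30 min at room temperature; AlphaScreen streptavidin donor/nickel chelate acceptor beads (10 ug/mL final) read after 30 min dark incubation.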
HP1b binding inh – HTS for Inhibitors of HP1-beta Chromodomain Interactions with Methylated Histone Tails; AID 540317, 2011; AlphaScreen HP1-beta / biotin-H3K9me3 peptide binding; 0.56% of 390,000 active; Potency, µM (highest dose often 114 µM), without a hit: top-dose activity change, negative = inhibition, most hits filed as inhibitors; Chromobox protein homolog 1 (Homo sapiens), P83916; further: nearly all actives have a fitted effect of over 70% in size
Target sequence (P83916 whole entry, looked up): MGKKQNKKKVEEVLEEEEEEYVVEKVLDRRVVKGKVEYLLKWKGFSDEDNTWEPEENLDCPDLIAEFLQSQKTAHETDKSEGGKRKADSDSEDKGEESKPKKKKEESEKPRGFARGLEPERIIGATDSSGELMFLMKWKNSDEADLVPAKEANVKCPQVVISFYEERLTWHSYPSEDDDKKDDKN
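HP1-beta protein (50 nM final) preincubated 30 min at room temperature with biotinylated H3(1-18)K9me3 peptide (50 nM) in PBS pH 7.4, 0.01% Tween-20, then compound added for 30 min. AlphaScreen streptavidin donor/nickel chelate acceptor beads (10 ug/mL final), 30 min dark, luminescence read.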
BAZ2B inh – qHTS Assay for Inhibitors of BAZ2B. Bromodomain adjacent to zinc finger domain protein 2B (Homo sapiens), Q9UIF8. 4.4% of 360,000 active. AlphaScreen BAZ2B-H3K14Ac peptide displacement. AID 504333, 2011. Potency, µM (titrated, usually from 114 µM), without a hit: at the highest dose activity change, negative = inhibition, usual class: inhibitors; further: on the % scale 0 is the no-effect control and ±100 the full control effect; nearly all actives have a fitted effect of over 60% in size
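Complex of BAZ2B and biotin-H3K14Ac (50 nM apiece) forms over 30 min at RT, then faces library compounds up to 110 uM for another 30 min; AlphaScreen beads added, 20 min dark incubation, luminescence read.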
JMJD2A Tudor inh – qHTS Assay for Inhibitors of JMJD2A-Tudor Domain; Lysine-specific demethylase 4A (Homo sapiens), O75164; AlphaScreen JMJD2A-Tudor / H3K4me3 peptide binding; Potency, µM (titrated, usually from 114 µM), for the others: at the highest dose activity change, negative = inhibition, most hits filed as inhibitors; 4.4% of 390,000 active; AID 504339, 2011; further: on the % scale 0 is the no-effect control and ±100 the full control effect; nearly all actives have a fitted effect of over 50% in size
The depositor's hits bear a star; ? = inconclusive; / = not tested or not shown; ! = not confirmed by another sample; [ ] = another dose, or the depositor's remark. The call rests on the fitted dose curve; in most records, active means well fitted curve in the direction sought with a large enough effect; inconclusive means small, poorly fitted or top-dose-only effect, or another doubt; inactive means no such curve, though single readings can be large; an effect the other way counts as inactive or inconclusive. Potency means the concentration at half of the fitted maximal effect.

SMILES	Sfp PPTase inh	G9a inh	L3MBTL1 block	HP1b binding inh	BAZ2B inh	JMJD2A Tudor inh
Cc1ccc(/C=C(\C#N)c2nc(-c3cc4c(ccc5ccccc54)oc3=O)cs2)cc1	/	-28%[59 µM]	/	29%	-1%	-1%
CCCC(c1nnnn1C(C)(C)CC)N1CCN(C2CCCC2)CC1 (stereo unspecified)	6%	89µM*	-1%	26%	?	-4%[11.4 µM]
Cc1ccc(-n2c(O)c(C=NC3CCS(=O)(=O)C3)c3ccccc3c2=O)cc1C (stereo unspecified)	24%	6%[59 µM]	/	9%	-30%	-20%
O=C(O)Cc1sc(Nc2cccc3ccccc23)nc1-c1ccc(Cl)cc1	-26%	25µM*	/	1%	?	-28%
O=C(N/N=C/c1ccc(OCc2ccccc2)cc1)c1cc[n+](Cc2ccccc2)cc1	-14%	71µM*	-26%	-2%	-12%	?
CCOc1cccc(N)c1	/	2%[0.501 µM]	-3%	25%	13%	-12%
O=C(COC(=O)c1ccccn1)NCc1cccs1	/	13%[2.33 µM]	-7%	14%	8%	-8%
CC(=O)Nc1ccc(SCC(=O)c2cc(C)n(-c3ccccc3)c2C)cc1	-7%	?	-12%	4%	45µM*	-23%
COc1ccc(Cn2nnnc2C(c2ccccn2)N2CCN(c3cc(Cl)ccc3C)CC2)cc1 (stereo unspecified)	2%	22µM*	-5%	6%	?	?
O=C(NCc1n[nH]c(=S)n1-c1ccc(F)cc1)c1ccc(S(=O)(=O)N2CCOCC2)cc1	45µM*	14µM*	/	13%	-1%	13µM*
COc1ccc(Cl)cc1C(=O)Nc1cccc(-c2ccc3nncn3n2)c1	?	?	/	3%	-32%	-9%[11.4 µM]
COc1ccc2c(=O)c3c(=O)n(Cc4ccco4)c(-c4ccccc4)nc3oc2c1	32µM*	?	/	6%	-13%	-27%
CCOc1ccccc1NC(=O)CCS(=O)(=O)c1ccc2c(c1)CC(C)N2C(C)=O (stereo unspecified)	-19%	25µM*	/	21%[57 µM]	2%	-9%
Cc1ccc(OCC(=O)N2CCCCC2C)c([N+](=O)[O-])n1 (stereo unspecified)	/	/	-2%	34%	/	9%
CCCNC(=S)N1CCC(NC(=O)C2CCCCC2)CC1	7%	7%[12.7 µM]	-5%	?	2%	22µM*
CN(Cc1ccccc1)C(=O)Cn1c(=O)c2cccn2c2ccc(F)cc21	/	-16%[59 µM]	/	30%	3%	-20%
Cc1cc(OCCCN2CCCC2)ccc1Cl	11%	-15%	-2%	18%	5%	-12%
OC[C@H]1O[C@@H](n2cnc3c(N[C@H]4C[C@H]5CC[C@@H]4C5)ncnc32)[C@H](O)[C@@H]1O	7%	35%[59 µM]	/	/	/	/
COc1ccc(-c2nn(-c3ccccc3)cc2/C=C2/SC(=S)N(Cc3ccco3)C2=O)c(C)c1	-8%	-46%	-3%	-12%	-34%	?
CCOC(=O)c1ccc(NC(=O)c2c(NCc3sccc3C)sc3c2CCCCC3)cc1	/	8.9µM*	/	-8%	45µM*	56µM*
CS(=O)(=O)n1nc(OC(=O)c2cccc3ccccc23)cc1N	8%	18%[2.33 µM]	2%	25%	-5%	-6%
NC(=O)c1ccsc1NC(=O)c1ccc(S(=O)(=O)N2CCCc3ccccc32)cc1	6%	50µM*	-4%	13%	?	-34%
O=c1[nH][nH]c(=S)n1C1CCCCC1	2.8µM*	1.1µM*	4%	3.5µM*	25µM*	2.5µM*
COc1ccc(-c2ccc([C@H]3[C@@H]4C=CCC[C@@]4(C)C(=O)N3Cc3ccccc3)c(F)c2)cc1	32µM*	-11%[12.7 µM]	/	20%	-11%	-26%
COc1ccc(CCNC(=O)/C=C/c2ccco2)cc1	-61%	/	-5%	?	?	32µM*
SMILES	Sfp PPTase inh	G9a inh	L3MBTL1 block	HP1b binding inh	BAZ2B inh	JMJD2A Tudor inh
COCCNC(=O)c1ccc(C)c(S(=O)(=O)Nc2ccc(C)cc2)c1	1%	79µM*	/	24%	8%	-4%
O=C(NCc1ccco1)c1cc(-c2ccccc2)c(N2CCOCC2)s1	-2%	?	/	8%	-12%	-29%
C#CCOCCOCCOCCNc1nc(N2CCN(C(=O)[C@H](CCCCN)n3cc(CN)nn3)CC2)nc(N2CCN(C(=O)[C@H](CCCCN)n3cc([C@@H](N)[C@H](C)CC)nn3)CC2)n1	/	/	9%	29%	/	-35%
NC(=O)c1c(NC(=O)c2ccc([N+](=O)[O-])o2)sc2c1CCCC2	-3%	34%	/	18%	-11%	-6%
CC1(C)Cc2c(sc3nn[nH]c(=O)c23)CO1	-13%	32µM*	-5%	-13%	14%	-12%
COc1ccc(C)cc1NCc1ccc([N+](=O)[O-])cc1	5%	-1%[0.501 µM]	-8%[2.29 µM]	?	40µM*	50µM*
O=C(O)C1Sc2[nH]c(=O)sc2C2c3cc(Br)ccc3OC(=O)C12 (stereo unspecified)	?	/	/	?	?	-28%
Cc1ncc(CO)c2c1Oc1nc(-c3ccccc3)nc(SCC(=O)Nc3cccc(O)c3)c1C2	-8%	1%	/	49%	-18%	-18%
CC(NC(=O)c1ccco1)C(=O)N1CCN(c2cccc(C(F)(F)F)c2)CC1 (stereo unspecified)	/	-121%[12.7 µM]	42%	47%	5%	-3%
CCOc1ccc(NC(=O)CC2CC(C)(C)OC2=O)cc1 (stereo unspecified)	4%	-3%[59 µM]	7%	-15%	-1%	-2%[11.4 µM]
CCCn1nc(C(=O)Oc2ccc3c(C)cc(=O)oc3c2)c2ccccc2c1=O	-2%	14µM*	6%	32%	-3%	-10%
O=[N+]([O-])c1ccccc1S(=O)(=O)Oc1ccc(C(=S)N2CCOCC2)cc1	-7%	28µM*	-2%	?	-27%	?
COc1ccc(C(=O)NC(=S)NNC(=O)c2ccco2)cc1	22%	-8%[12.7 µM]	/	17%	18%	-8%
COc1ccc(-n2cc(-c3ccc4c(c3)OCO4)n(CC(=O)Nc3cc(Cl)ccc3C)c2=O)cc1	/	?	/	4%	89µM*	-20%
COc1ccc(N=c2scc(-c3ccc(S(=O)(=O)N4CCOCC4)cc3)n2CCCO)cc1	6%	25µM*	-5%	/	50µM*	/
